Source: PubChem BioAssay
The source made the active and inactive calls.

assay: plasmodial surface anion channel blockers, osmotic lysis – cell-based, P. falciparum Indochina, OD700, 2 h, primary screen (AID 1155);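 also: lysis reports solute entry through the parasite surface anion channel PSAC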; details: P. falciparum Indochina infected erythrocytes, higher = more signal, called active from +8 up or from −8 down

z-score, inactive:
CCOC(=O)C[C@H]1[C@H](OC(=O)Cc2ccc3c(c2)OCO3)[C@@H](NC(=O)c2ccc3ccccc3c2)c2cc(OCCCO)ccc2N1C(=O)c1ccccc1 0.522, CCN(CC)c1ccc(N2CC=CC34O[C@@H]5/C=C\CCCOC(=O)C5[C@H]3C(=O)N(CCO)[C@@H]4C2=O)cc1 (stereo partly specified) 0.175, C=CCNC(=O)[C@@H]1[C@H]2C(=O)O[C@H](c3ccccc3)[C@H](c3ccccc3)N2[C@H](c2ccccc2OCCO)[C@@]12C(=O)N(C(=O)OCCOC)c1ccc(C#CCNC(N)=O)cc12 0.483, O=C1C[C@]2(c3ccc([N+](=O)[O-])cc3)C(=O)N(CCN3CCOCC3)c3cc(CO)ccc3[C@H]2N1C1CCCCC1 -0.837, CN1C(=O)C2C=CC(C(O)C3CC=CCC3)N(NC(=O)OC(C)(C)C)C2C1=O (stereo unspecified) 0.737, COCCCNC(=O)C1N=C(c2ccc(OCCCO)cc2)N(c2ccccc2)O1 (stereo unspecified) 2.14, C=C(COC)/C(=C/C[C@H](OC(=O)c1ccncc1)c1ccc(OCCO)cc1)c1cnc2ccccc2c1 3.18, C=CCOC(=O)[C@H]1[C@@H]2C(=O)O[C@@H](c3ccccc3)[C@@H](c3ccccc3)N2[C@@H](c2ccc(OCCOC(=O)[C@@H]3C[C@@H]4C(=O)N[C@@H](CCCC[N+](C)(C)C)C(=O)N4[C@@H]3c3ccc(O)cc3)cc2)[C@]12C(=O)Nc1ccccc12 -0.689, O=C1NC(=O)C2C1C=CC(C(O)c1cccc3ccccc13)N2Nc1ccccn1 (stereo unspecified) 0.344, COc1ccc(C(=O)Nc2cccc(CN3C(=O)[C@]4(O[C@H](CCO)[C@@H]([Si](C)(C)c5ccc(OC)cc5)[C@@H]4C)c4ccccc43)c2)cc1 1.45, COC(=O)c1c(CC[C@@H](CO)NC(=O)N2CCC[C@H]2Cn2cc(-c3ccccn3)nn2)oc(C(C)=O)c1C(=O)OC -0.448, C=CCN1C(=O)[C@]2(O[C@H](CCO)[C@@H]([Si](C)(C)c3ccc(OC)cc3)[C@@H]2C)c2cc(N3C(=O)c4cccc5cccc3c45)ccc21 4.41, CC(C)C(=C=CC[C@@H](O)c1ccccc1OCCO)CCO 0.63, O=C(NCC(F)(F)F)[C@@H]1c2ccccc2C(=O)N(C2CCCCC2)[C@H]1c1ccc(CO)cc1 -0.243, CN1C(=O)C2C=CC(C(O)c3cccs3)N(Nc3ccccc3)C2C1=O (stereo unspecified) 0.65, COc1cc2c(cc1O)C(C1CC1)N(Cc1cc3c(cc1Br)OCO3)CC2 (stereo unspecified) 1.17, COCCOC(=O)N1C(=O)[C@@]2(c3cc(C#CCCO)ccc31)[C@H](c1ccc(OCCO)cc1)N1[C@H](c3ccccc3)[C@H](c3ccccc3)OC(=O)[C@H]1[C@@H]2C(=O)N1CCN(c2ncccn2)CC1 1.58, O=C1O[C@H](c2ccccc2)[C@H](c2ccccc2)N2[C@H]1[C@@H](C(=O)NC[C@H](O)c1ccccc1)[C@]1(C(=O)Nc3ccccc31)[C@H]2c1ccc(OCCO)cc1 1.36, O=C1c2ccccc2[C@](Cc2ccccc2I)(C(=O)NC2CC2)[C@H](c2ccc(CO)cc2)N1C1CCCCC1 5.2, CC(=O)NCCCC[C@@H]1NC(=O)[C@@H]2C[C@H](C(=O)NCCCCCCNC(=O)CS)[C@H](c3cccc(OCCO)c3)N2C1=O 0.642, COCCOC(=O)N1C(=O)[C@@]2(c3cc(C#CC4=CCCCC4)ccc31)[C@H](C(=O)N1CCc3cc(OC)c(OC)cc3C1)[C@H]1C(=O)O[C@H](c3ccccc3)[C@H](c3ccccc3)N1[C@@H]2c1ccc(OCCO)cc1 1.19, COCCOC(=O)N1C(=O)[C@@]2(c3cc(C#CC4=CCCCC4)ccc31)[C@H](C(=O)Nc1nc3ccccc3s1)[C@H]1C(=O)O[C@H](c3ccccc3)[C@H](c3ccccc3)N1[C@@H]2c1ccccc1OCCO 0.926, COc1ccc(C(O)C2C=CC3C(=O)N(c4ccccc4)C(=O)C3N2Nc2ccc(C(C)C)cc2)cc1OCc1ccccc1 (stereo unspecified) 1.62

z-score, active:
C=CC[C@@]1(C(=O)N(C)C)N=C(c2ccc(OCCCO)cc2)O[C@@H]1c1ccccc1N=[N+]=[N-] 28.9, O=C(NCc1ccccc1)[C@@]1(CCS(=O)(=O)c2ccccc2)N=C(c2ccc(OCCCO)cc2)O[C@H]1c1ccccc1 10.4

assay: changes in parasitized red cell lysis, either direction – P. falciparum Indochina, OD700, 3 h, PSAC antagonist project, primary screen (AID 1156); details: P. falciparum-infected erythrocytes, osmotic lysis, higher = more signal, called active from +8 up or from −8 down

z-score, inactive:
CN(C)C(=O)[C@]1(Cc2ccccc2N=[N+]=[N-])N=C(c2ccc(OCCCO)cc2)O[C@@H]1c1ccccc1 2.4, CCCCCC1=C2CNC(CCC)(C(=O)OC)C=C2C(C)C1=O (stereo unspecified) 0.807, COCCOC(=O)N1C(=O)[C@@]2(c3cc(C#CCCO)ccc31)[C@H](C(=O)N1CCc3cc(OC)c(OC)cc3C1)[C@H]1C(=O)O[C@H](c3ccccc3)[C@H](c3ccccc3)N1[C@@H]2c1ccc(O)cc1 0.262, O=C(NCc1ccccc1)[C@@]1(Cc2ccccc2)N=C(c2ccc(OCCCO)cc2)O[C@H]1c1ccccc1 1.5, CC(C)c1ccc(NN2C(C(O)c3cc(C(F)(F)F)cc(C(F)(F)F)c3)C=CC3C(=O)N(c4ccccc4)C(=O)C32)cc1 (stereo unspecified) -1.37, CN1C(=O)[C@]2(Cc3ccccc3)N=C(c3ccc(OCCCO)cc3)O[C@@H]2c2ccccc21 2.34, CC(C)(C)OC(=O)CC[C@]1(C(=O)NCC(O)CO)COC(c2ccc(OCCCO)cc2)=N1 (stereo partly specified) 0.639, CCOC(=O)C[C@H]1[C@H](OC(=O)c2cc3ccccc3oc2=O)[C@@H](NC(=O)Cc2ccc(OC)cc2)c2cc(OCCCO)ccc2N1C(=O)c1ccccc1 0.776, COc1ccc(CCNC(=O)[C@@]2(Sc3ccc(C)cc3)CC(=O)N(C3CCCCC3)[C@@H]2c2ccc(CO)cc2I)cc1 -0.325, COc1ccc(C(=O)O[C@H]2CC[C@]3(C)C4=C(CCC3C2(C)C)[C@]2(C)CC[C@H]([C@H](C)CCCC(C)C)[C@@]2(C)CC4)cc1 (stereo partly specified) -0.246, CCOC(=O)C[C@H]1[C@H](OC(=O)Cc2ccc3c(c2)OCO3)[C@@H](NC(=O)c2ccc3ccccc3c2)c2cc(OCCCO)ccc2N1C(=O)c1ccccc1 -0.552, CCN(CC)c1ccc(N2CC=CC34O[C@@H]5/C=C\CCCOC(=O)C5[C@H]3C(=O)N(CCO)[C@@H]4C2=O)cc1 (stereo partly specified) 0.227, C=CCNC(=O)[C@@H]1[C@H]2C(=O)O[C@H](c3ccccc3)[C@H](c3ccccc3)N2[C@H](c2ccccc2OCCO)[C@@]12C(=O)N(C(=O)OCCOC)c1ccc(C#CCNC(N)=O)cc12 1.3, O=C1C[C@]2(c3ccc([N+](=O)[O-])cc3)C(=O)N(CCN3CCOCC3)c3cc(CO)ccc3[C@H]2N1C1CCCCC1 -0.584, CN1C(=O)C2C=CC(C(O)C3CC=CCC3)N(NC(=O)OC(C)(C)C)C2C1=O (stereo unspecified) -0.138, COCCCNC(=O)C1N=C(c2ccc(OCCCO)cc2)N(c2ccccc2)O1 (stereo unspecified) 0.669, C=C(COC)/C(=C/C[C@H](OC(=O)c1ccncc1)c1ccc(OCCO)cc1)c1cnc2ccccc2c1 1.47, C=CC[C@@]1(C(=O)N(C)C)N=C(c2ccc(OCCCO)cc2)O[C@@H]1c1ccccc1N=[N+]=[N-] 3.29, C=CCOC(=O)[C@H]1[C@@H]2C(=O)O[C@@H](c3ccccc3)[C@@H](c3ccccc3)N2[C@@H](c2ccc(OCCOC(=O)[C@@H]3C[C@@H]4C(=O)N[C@@H](CCCC[N+](C)(C)C)C(=O)N4[C@@H]3c3ccc(O)cc3)cc2)[C@]12C(=O)Nc1ccccc12 4.3, O=C1NC(=O)C2C1C=CC(C(O)c1cccc3ccccc13)N2Nc1ccccn1 (stereo unspecified) 0.274, COc1ccc(C(=O)Nc2cccc(CN3C(=O)[C@]4(O[C@H](CCO)[C@@H]([Si](C)(C)c5ccc(OC)cc5)[C@@H]4C)c4ccccc43)c2)cc1 0.374, COC(=O)c1c(CC[C@@H](CO)NC(=O)N2CCC[C@H]2Cn2cc(-c3ccccn3)nn2)oc(C(C)=O)c1C(=O)OC -0.315, C=CCN1C(=O)[C@]2(O[C@H](CCO)[C@@H]([Si](C)(C)c3ccc(OC)cc3)[C@@H]2C)c2cc(N3C(=O)c4cccc5cccc3c45)ccc21 0.0626, O=C(NCc1ccccc1)[C@@]1(CCS(=O)(=O)c2ccccc2)N=C(c2ccc(OCCCO)cc2)O[C@H]1c1ccccc1 0.559, CC(C)C(=C=CC[C@@H](O)c1ccccc1OCCO)CCO -1.33, O=C(NCC(F)(F)F)[C@@H]1c2ccccc2C(=O)N(C2CCCCC2)[C@H]1c1ccc(CO)cc1 0.0266, CN1C(=O)C2C=CC(C(O)c3cccs3)N(Nc3ccccc3)C2C1=O (stereo unspecified) -0.109, COc1cc2c(cc1O)C(C1CC1)N(Cc1cc3c(cc1Br)OCO3)CC2 (stereo unspecified) 0.838, COCCOC(=O)N1C(=O)[C@@]2(c3cc(C#CCCO)ccc31)[C@H](c1ccc(OCCO)cc1)N1[C@H](c3ccccc3)[C@H](c3ccccc3)OC(=O)[C@H]1[C@@H]2C(=O)N1CCN(c2ncccn2)CC1 -0.325, O=C1O[C@H](c2ccccc2)[C@H](c2ccccc2)N2[C@H]1[C@@H](C(=O)NC[C@H](O)c1ccccc1)[C@]1(C(=O)Nc3ccccc31)[C@H]2c1ccc(OCCO)cc1 0.179, O=C1c2ccccc2[C@](Cc2ccccc2I)(C(=O)NC2CC2)[C@H](c2ccc(CO)cc2)N1C1CCCCC1 3.82
